Bioassay records deposited in PubChem by National Center for Advancing Translational Sciences (NCATS).
An excerpt weighted towards active compounds, which were near 19% of everything screened.
TDP1 inh: inhibitors of human tyrosyl-DNA phosphodiesterase TDP1. recombinant TDP1, AlphaScreen DNA substrate cleavage. Potency, µM (doses to about 130 µM), hits mostly inhibitors. 0.28% of 350,000 active; note: nearly all actives have a fitted effect of over 40% in size
Target sequence (Q9NUW8 whole entry, looked up): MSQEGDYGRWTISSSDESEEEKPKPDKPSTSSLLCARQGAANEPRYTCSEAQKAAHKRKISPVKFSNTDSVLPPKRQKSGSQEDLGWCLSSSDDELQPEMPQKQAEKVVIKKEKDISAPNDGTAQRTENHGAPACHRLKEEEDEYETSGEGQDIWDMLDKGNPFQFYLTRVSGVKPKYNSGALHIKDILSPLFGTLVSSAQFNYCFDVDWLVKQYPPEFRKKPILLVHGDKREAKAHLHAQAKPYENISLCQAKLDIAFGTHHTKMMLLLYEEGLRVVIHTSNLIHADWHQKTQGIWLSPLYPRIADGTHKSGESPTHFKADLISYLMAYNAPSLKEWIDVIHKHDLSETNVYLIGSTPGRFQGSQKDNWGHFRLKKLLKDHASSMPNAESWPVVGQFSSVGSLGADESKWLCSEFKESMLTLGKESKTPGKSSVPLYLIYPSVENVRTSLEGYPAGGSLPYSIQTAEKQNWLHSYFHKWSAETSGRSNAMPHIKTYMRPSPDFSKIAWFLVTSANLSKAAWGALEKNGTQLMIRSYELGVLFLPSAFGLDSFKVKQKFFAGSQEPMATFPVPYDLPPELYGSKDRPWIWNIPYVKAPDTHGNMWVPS
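Compounds were preincubated with Tdp1 (1 nM final) for 15 min at room temperature before substrate (15 nM final) started a 5 min reaction; beads (10 ug/ml final) were then added for 10 min before AlphaScreen detection.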
DT40 TDP1 no CPT: qHTS for Inhibitors of human tyrosyl-DNA phosphodiesterase 1 (TDP1): qHTS in cells in absence of CPT; Potency, µM (series often up to 46.2 µM), hits mostly inhibitors; AID 686978, 2013; 15% of 420,000 active; DT40 Tdp1-/- hTDP1 cells, no CPT, ATP luminescence, 48 h; note: nearly all actives have a fitted effect of over 55% in size
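Seeded 400 DT40-hTDP1 cells/well (vehicle DMSO, no 20 nM CPT); pinned compounds; ≥48 hr at 37 °C; CellTiter-Glo luminescence as viability measure.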
TGFb inhibitor: TGF-b pathway inhibition | HepG2 CAGA-GFP TGF-b/SMAD3 reporter, GFP fluorescence, 18 h; TGF-beta stimulated, 500 pg/mL final | Potency, µM (top dose mostly 46.1 µM), actives largely listed as inhibitors | 1.2% of 410,000 active | AID 588855; note: nearly all actives have a fitted effect of over 65% in size
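Using HEPG2 CAGA-GFP reporter cells at 1000 cells/well, we pinned test compounds, stimulated with recombinant TGF-beta (500 pg/mL final) and measured total well GFP after 18 h.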
IL1B secr inh: inflammasome signaling inhibition, IL-1 beta readout. activity change, % at 57.5 µM. 4.7% of 360,000 active. THP-1 LPS/ATP IL-1B secretion, AlphaLISA, 16 h; hits give low values. AID 743279; in the data active = activity change below about -50%; inconclusive = mostly about -30% to -49%
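THP-1 cells pretreated 1 hr with compounds (up to 57.5 uM final), then stimulated with LPS (250 ng/mL final) plus ATP (1.25 mM final); secreted IL-1B measured by AlphaLISA after 16 hr, decreased signal indicating inhibition.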
TDP1 cell CPT: growth inhibition of DT40 Tdp1-/-;hTDP1 cells with camptothecin (screen for TDP1 inhibitors); chicken DT40 Tdp1-/-;hTDP1 cells + 20 nM CPT, ATP luminescence, 48 h; Potency, µM (highest dose often 46.2 µM), usual class: inhibitors; 12% of 420,000 active; AID 686979; note: nearly all actives have a fitted effect of over 55% in size
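Chicken DT40 Tdp1-/- cells complemented with human TDP1, 400 cells/well, exposed to compounds plus 20 nM camptothecin for at least 48 h at 37 C; viability read as ATP content by CellTiter-Glo luminescence.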
HepG2 tox: kills HepG2 cells in TGF-b inhibitor counter-screen; HepG2 CAGA-GFP viability, ATP luminescence, 18 h; 0.76% of 410,000 active; Potency, µM (highest dose often 46.1 µM), hits mostly cytotoxic
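CellTiter-Glo luminescence gave cytotoxicity after 18 hours at 37 degrees C. The cells were HepG2 CAGA-GFP in 1% FBS DMEM, stimulated with 500 pg/mL TGF-beta after compound addition. %Activity was normalised to no-cell wells (complete cell-killing) and DMSO (no toxicity), and curves were fitted and classified.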
Of the large screens only hits and unclear results are named; the others gave an inactive call. Unless noted, calls come from the whole dose curve; as a rule, active = well fitted curve in the direction sought with a large enough effect; inconclusive = small, poorly fitted or top-dose-only effect, or another doubt; inactive = no such curve, though single readings can be large; an effect the other way counts as inactive or inconclusive.

Cc1ccc2c(c1)C1CC(C)(O2)N(c2cccc(C(=O)NC3CCN(Cc4ccccc4)CC3)c2)C(=O)N1 (configuration not stated)	DT40 TDP1 no CPT inconclusive, IL1B secr inh -53, TDP1 cell CPT inconclusive
Cc1noc(NS(=O)(=O)c2ccc(NC(=O)Cc3ccc([N+](=O)[O-])cc3)cc2)c1C	none
CSc1ccccc1OCc1cc(C(=O)NCCn2ccnc2C)no1	none
O=C(OCc1ccccc1)N1CCC2CC1c1cc(Cl)ccc12 (configuration not stated)	DT40 TDP1 no CPT inconclusive, TGFb inhibitor inconclusive, IL1B secr inh inconclusive, TDP1 cell CPT inconclusive (no result: TDP1 inh)
Cc1ccc(C(C(=O)NC2CCCC2)N(C(=O)Cc2cccs2)c2ccc3c(c2)OCCO3)cc1 (configuration not stated)	DT40 TDP1 no CPT inconclusive, IL1B secr inh -58, TDP1 cell CPT inconclusive
O=C(Nc1ccccc1N1CCCC1)c1cccc(S(=O)(=O)N2CCOCC2)c1	DT40 TDP1 no CPT inconclusive, TDP1 cell CPT inconclusive (no result: TDP1 inh)
CSc1cccc(CN2CCN(Cc3ccc(F)c(F)c3)C(CCO)C2)c1 (configuration not stated)	DT40 TDP1 no CPT inconclusive, TDP1 cell CPT inconclusive (no result: TDP1 inh)
Cc1nc(C)c(-c2ccc(SCC(=O)Nc3ccc(Br)cc3)nn2)s1	DT40 TDP1 no CPT inconclusive, TDP1 cell CPT 21µM (no result: IL1B secr inh)
COC(=O)c1cc(S(=O)(=O)Nc2cc(OC)cc(OC)c2)cn1C	DT40 TDP1 no CPT inconclusive (no result: TDP1 inh)
N#Cc1nc(-c2ccccc2Cl)oc1N1CCCCC1	DT40 TDP1 no CPT 9.2µM, IL1B secr inh -50.7, TDP1 cell CPT inconclusive
CC(=O)Nc1ccc(S(=O)(=O)Nc2cc(C)on2)cc1	none (no result: TDP1 inh, TGFb inhibitor, IL1B secr inh, HepG2 tox)
CC1CCCC(NC(=O)c2nn(C)c3c2CS(=O)(=O)c2ccccc2-3)C1C (configuration not stated)	DT40 TDP1 no CPT 9.2µM, TDP1 cell CPT inconclusive
Cc1ccc(N2C(=O)c3[nH]nc(-c4ccc(Cl)cc4)c3C2c2ccc(F)cc2)cc1 (configuration not stated)	DT40 TDP1 no CPT 21µM, TGFb inhibitor inconclusive, TDP1 cell CPT 15µM, HepG2 tox 11µM (no result: IL1B secr inh)
CCN1C(=O)C2(c3ccccc31)c1c(oc3ccc(C)cc3c1=O)C(=O)N2CCCOC(C)C (configuration not stated)	DT40 TDP1 no CPT inconclusive, TDP1 cell CPT inconclusive (no result: IL1B secr inh)
CCNC(=O)N1c2ccc(OCC)cc2C(C)=CC1(C)C	DT40 TDP1 no CPT 18.4µM, TDP1 cell CPT inconclusive
CCCOc1cccc(C2c3c(oc4ccc(F)cc4c3=O)C(=O)N2c2nc(C)c(C(C)=O)s2)c1 (configuration not stated)	DT40 TDP1 no CPT 14.6µM, TDP1 cell CPT 13µM (no result: IL1B secr inh)
C1=Nc2c(Nc3ccccc3)ncnc2Oc2ccccc21	DT40 TDP1 no CPT 10µM, TDP1 cell CPT 9.2µM
Cc1ccc(N2CC(NC(=O)C(=O)c3c[nH]c4ccccc34)CC2=O)cc1 (configuration not stated)	none (no result: IL1B secr inh)
CSc1nc(NNC=O)cc(Oc2ccc(NC(C)=O)cc2)n1	none (no result: TDP1 inh)
Cc1ccc(N(CC(=O)N2CCN(c3ccc(F)cc3)CC2)S(=O)(=O)c2c(C)noc2C)cc1	DT40 TDP1 no CPT inconclusive, TGFb inhibitor inconclusive, TDP1 cell CPT 15µM
COc1cc([N+](=O)[O-])cc(/C=C2/SC(=S)N(Cc3ccccc3)C2=O)c1O	DT40 TDP1 no CPT 7.3µM, TGFb inhibitor inconclusive, TDP1 cell CPT 16µM (no result: TDP1 inh)
Cc1ccc(-c2cc(-c3cccc(F)c3)n[nH]2)c(O)c1	DT40 TDP1 no CPT inconclusive, TGFb inhibitor inconclusive
COc1ccc(C2=NC(c3ccc(Cl)cc3)C(c3ccc(Cl)cc3)N2C(=O)N2CCNC(=O)C2)c(OC(C)C)c1 (configuration not stated)	none (no result: DT40 TDP1 no CPT, TGFb inhibitor, IL1B secr inh, TDP1 cell CPT, HepG2 tox)
CC(NC(=O)c1ccco1)c1nnc2n1CCN(Cc1cccc(Cl)c1)CC2 (configuration not stated)	none (no result: TDP1 inh, TGFb inhibitor, IL1B secr inh, HepG2 tox)
Cc1ccc(-c2nnn(CC(=O)N(c3cccc(F)c3)C(C(=O)NC3CCCC3)c3ccco3)n2)o1 (configuration not stated)	DT40 TDP1 no CPT 16µM, TDP1 cell CPT 21µM
CC1CCCC(C)N1C(=O)/C=C/c1ccc(S(=O)(=O)N2CCOCC2)cc1 (configuration not stated)	DT40 TDP1 no CPT inconclusive, TDP1 cell CPT inconclusive
CN(Cc1cc(Cl)cc(Cl)c1O)Cc1c(O)ccc2ccccc12	DT40 TDP1 no CPT inconclusive, TGFb inhibitor inconclusive, IL1B secr inh -96, TDP1 cell CPT inconclusive (no result: TDP1 inh)
